# The whole screen tested about 340,000 compounds, of which about 1,000 (0.29%) were called active. Cut-off read from the data, not from the text of the source: inconclusive = inhibition above about 27% without an active follow-up result; inactive = below that. Only a sample is shown. Entries with a potency or affinity are not part of this list.
# Assay: H1N1 influenza NS1A inhibitors, functional cell based assay (AID 504329)
# Conditions: percent inhibition, at 12.5 µM, hits give high values
row,Compound,inhibition
1,Cc1ccc(S(=O)(=O)N2CCCC(C(=O)N3CCC4(CC3)OCCO4)C2)cc1 (centres undefined),2.04% (inactive)
2,COc1ccc(S(=O)(=O)N(CCC(=O)O)Cc2ccccc2)cc1,-3.39% (inactive)
3,O=C(N/N=C/c1cc2c(cc1Br)OCO2)c1cccnc1,3.42% (inactive)
4,O=C(N/N=C/c1cc(Br)c(Br)o1)c1cccnc1,4.32% (inactive)
5,O=C(N/N=C/c1cc(Br)c(O)c(Br)c1)c1cccnc1,-2.33% (inactive)
6,COc1cc(/C=N/NC(=O)c2cccnc2)cc(Br)c1O,3.86% (inactive)
7,Cc1ccc(N(CC(=O)NCc2ccccn2)S(=O)(=O)c2ccccc2)cc1Cl,-3.75% (inactive)
8,Cc1ccc(NC(=O)CCN2C(=O)CSC2=O)cc1,-13.2% (inactive)
9,CCCCN1C(=O)/C(=C2/Sc3ccc(OC)cc3N2CC)SC1=S,-6.84% (inactive)
10,COc1cc2c3c(c1)-c1c(sn(-c4cc(OC)ccc4OC)c1=S)C(C)(C)N3C(=O)C2=O,7.42% (inactive)
11,COc1ccc2c(c1)-c1c(sn(-c3ccccc3)c1=S)C(C)(C)N2,0.13% (inactive)
12,COc1ccc(N2CCN(C(=O)c3ccc(Cl)c(S(=O)(=O)N4CCOCC4)c3)CC2)cc1,-0.24% (inactive)
13,CN(C)c1c(-c2ccccc2)cc(-c2ccccc2)[nH]c1=O,-13.7% (inactive)
14,O=C1/C(=C/c2ccc([N+](=O)[O-])cc2)C=C(c2ccccc2)N1c1ccccc1,16.3% (inactive)
15,O=C(O)c1cccc(N2C(=O)/C(=C/c3ccc([N+](=O)[O-])cc3)C=C2c2ccccc2)c1,15.9% (inactive)
16,CSCCC(NC(=O)c1ccccc1)C(=O)N1CCN(C(=O)c2ccccc2)CC1 (centres undefined),-5.85% (inactive)
17,C[C@H](CO)N1C[C@H](C)[C@@H](CN(C)S(=O)(=O)c2ccc(F)cc2)Oc2c(NS(=O)(=O)c3ccccc3)cccc2C1=O,-4.12% (inactive)
18,Cc1oc(-c2cccc(Cl)c2)nc1CN1CCC(C(=O)NCc2cccnc2)CC1,9.09% (inactive)
19,COc1ccccc1NC(=O)CN1CCN(CC(=O)Nc2ccc(F)cc2)CC1,1.85% (inactive)
20,CCOc1ccc(NC(=O)CN2CCN(CC(=O)Nc3ccccc3OC)CC2)cc1,-5.69% (inactive)
21,CCOC(=O)c1c(NC(=O)CN2CCN(C(=O)c3ccco3)CC2)sc(C)c1C,-5.18% (inactive)
22,CCN1/C(=C\C=C(C(C)=O)C(C)=O)Sc2ccccc21,3.69% (inactive)

row,Compound,inhibition
1,CC[n+]1c(/C=C/Nc2ccccc2)sc2ccccc21,11.6% (inactive)
2,CC[n+]1c(/C=C(\C)SC)sc2ccccc21,3.81% (inactive)
3,CC[n+]1c(/C=C(\C)OC)sc2ccccc21,-2.73% (inactive)
4,CC/C(=C/c1sc2ccccc2[n+]1CC)SC,-0.17% (inactive)
5,CC[n+]1c(/C=C(/C)SC)sc2ccccc21,-2.81% (inactive)
6,Cc1nn(C(C)C(=O)NNC(=S)Nc2ccc(F)cc2)c(C)c1[N+](=O)[O-] (centres undefined),6.47% (inactive)
7,Cc1c(O)ccc(C(=O)CN2CCN(c3ccccc3F)CC2)c1O,-1.8% (inactive)
8,CC(C)(C)c1ccc(C(=O)NCCCNC(=O)c2cccnc2)cc1,-2.72% (inactive)
9,CCN(CC)C(=O)c1sc2nc(-c3ccccn3)[nH]c(=O)c2c1C,-6.6% (inactive)
10,Cc1sc2nc(-c3ccccn3)[nH]c(=O)c2c1-c1ccccc1,-4.3% (inactive)
11,Cc1cc(C)c(S(=O)(=O)N2CCCC(C(=O)N3CCOCC3)C2)c(C)c1 (centres undefined),-9.55% (inactive)
12,Fc1ccccc1NC(=S)N1CCOCC1,16.1% (inactive)
13,COC(=O)c1sc(S(=O)(=O)Nc2ccc(C)cc2)c(C(=O)OC)c1C,12.7% (inactive)
14,CCN(/C(N)=N/c1nc(C)cc(C)n1)c1ccccc1,-6.77% (inactive)
15,CC12CCC(C(=O)N(CSC(=S)N/N=C\c3ccccc3Cl)C1=O)C2(C)C (centres undefined),-1.31% (inactive)
16,CC12CCC(C(=O)N(CSC(=S)N/N=C\c3ccccc3)C1=O)C2(C)C (centres undefined),6.84% (inactive)
17,CCC(C(=O)NC1CCCC1)n1c(SCc2cccc(C)c2)nc2ccncc21 (centres undefined),-51.9% (inactive)
18,O=[N+]([O-])c1c(NCCCO)cc(N2CCCCCC2)c2nonc12,21.6% (inactive)
19,COc1ccc(-c2nc(C#N)c(N3CC(C)OC(C)C3)o2)cc1OC (centres undefined),2.35% (inactive)
20,COc1ccc(NS(=O)(=O)c2ccc(C(=O)N3CCN(c4ccc(F)cc4)CC3)cc2)cc1,1.18% (inactive)
21,CC(CC(F)(F)F)N1CCC(n2nccc2NC(=O)CCCc2ccccc2)CC1 (centres undefined),-11% (inactive)
22,Fc1ccccc1/C=N/Nc1ccc(Cl)nn1,-6.11% (inactive)

row,Compound,inhibition
1,Oc1c(Br)cc(Br)cc1/C=N/Nc1ccc(Cl)nn1,4.26% (inactive)
2,Cc1ccccc1/C=N/Nc1ccc(Cl)nn1,3.61% (inactive)
3,Oc1ccc(/C=N/Nc2ccc(Cl)nn2)cc1O,4.82% (inactive)
4,CCCCC(=O)Nc1cccc(C(=O)N/N=C/c2ccc(OC)cc2OC)c1,1.12% (inactive)
5,CC(C)OC(=O)c1cn(-c2ccccc2)nc1-c1ccc2c(c1)OCCO2,-6.27% (inactive)
6,CCN(C[C@H]1N[C@@](C)(C(=O)OC)[C@H]2C(=O)N(Cc3ccccc3)C(=O)[C@@H]12)C(=O)c1ccc(F)cc1,-26.8% (inactive)
7,O=C(CN1CCN(C(C(=O)Nc2ccc(Cl)cc2C(F)(F)F)c2ccccc2)CC1)NC1CC1 (centres undefined),3.63% (inactive)
8,CC(=O)c1ccc(NC(=O)C(C)Nc2ccc(Cl)cc2)cc1 (centres undefined),-4.25% (inactive)
9,COC(=O)C(=CC(=CN(C)C)C=C(C(=O)OC)C(=O)OC)C(=O)OC,-13.2% (inactive)
10,CC(C)Cn1c(NCCO)nc2ccccc21,-6.72% (inactive)
11,O=c1[nH]c(-c2ccccn2)cc2ccccc12,-3.67% (inactive)
12,O=C(COC(=O)c1ccccn1)Nc1cccc2ccccc12,-2.54% (inactive)
13,CN(C)CCCNCC(=O)Nc1ccccc1N1CCOCC1,5.38% (inactive)
14,O=C(COc1ccc2ccccc2c1)N1CCN(C(=O)c2ccco2)CC1,-12.2% (inactive)
15,CC(=O)NC1=C(Nc2ccc(N(C)C)cc2)C(=O)c2ccccc2C1=O,12.5% (inactive)
16,CN(C=[N+](C)C)c1cccc2c1C(=O)c1ccccc1C2=O,3.5% (inactive)
17,O=C1c2ccccc2C(=O)c2c1cccc2N(CCO)CCO,4.16% (inactive)
18,CN(C)S(=O)(=O)c1cccc2c1C(=O)c1ccccc1C2=O,4.55% (inactive)
19,CCN(CC)CC(=O)Nc1cccc2c1C(=O)c1ccccc1C2=O,11% (inactive)
20,CNc1c(C(=O)O)ccc2c1C(=O)c1ccccc1C2=O,13.4% (inactive)
